From the supplement of paper PMC6555819

Assays:
Assay in all cases: PBM binding z-score (relative to random genomic background probes); higher = stronger binding; sequences stand for … in GC…GCGATTGACAGCGTAGAATGAAGG
[1] = test system: FXR:RXRa (NR concentration 270 nM, RXRa partner concentration 90 nM)
Outline: (§1)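 Each nuclear receptor dimer, without ligand, was incubated for 1 h on custom Agilent 4×180K protein-binding microarrays. Binding was detected with antibodies against each partner (one per run), and scanned fluorescence was regression-normalized. The binding z-scores are referenced to random human genomic background probes.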

[2] = test system: LXRa:RXRa (NR concentration 270 nM, RXRa partner concentration 90 nM)
Outline: as §1

[3] = test system: LXRa homodimer (NR concentration 270 nM)
Outline: as §1

[4] = test system: LXRb:RXRa (NR concentration 270 nM, RXRa partner concentration 90 nM)
Outline: as §1

[5] = test system: LXRb homodimer (NR concentration 270 nM)
Outline: as §1

[6] = test system: PPARa:RXRa (NR concentration 270 nM, RXRa partner concentration 90 nM)
Outline: as §1

[7] = test system: PPARg:RXRa (NR concentration 180 nM, RXRa partner concentration 90 nM)
Outline: as §1

[8] = test system: PPARg:RXRa 270nM:90nM, anti-RXR (NR concentration 270 nM, RXRa partner concentration 90 nM)
Outline: as §1

[9] = test system: PPARg:RXRa 30nM:10nM, anti-RXR (NR concentration 30 nM, RXRa partner concentration 10 nM)
Outline: as §1

[10] = test system: PPARg:RXRa 90nM:30nM, anti-RXR (NR concentration 90 nM, RXRa partner concentration 30 nM)
Outline: as §1

| Sequence | PBM binding z-score [1] | PBM binding z-score [2] | PBM binding z-score [3] | PBM binding z-score [4] | PBM binding z-score [5] | PBM binding z-score [6] | PBM binding z-score [7] | PBM binding z-score [8] | PBM binding z-score [9] | PBM binding z-score [10] |
| --- | --- | --- | --- | --- | --- | --- | --- | --- | --- | --- |
| CCTGTTAGGTCATGGTCAGCTAATCTACAGTATG | 4.26 | 2.77 | 0.732 | 2.3 | 0.739 | 3.71 | 1.92 | 2.38 | 0.613 | 1.33 |
| TACACAGGGTCAAAGGCCAGAGTACGAATGTCGA | 6.94 | 5.94 | 1.96 | 4.44 | 1.69 | 5.95 | 7.46 | 7.03 | 4.73 | 6.42 |
| AGAATGATGTTACCAAAGATCAGGGAAACGCTTG | -0.399 | 0.968 | -0.229 | -0.18 | -0.38 | -0.0184 | 0.652 | 0.26 | 0.0901 | 0.313 |
| TCATATAGGTAAAGGTGATAGTCGAACGATATGA | 0.212 | 0.601 | -0.19 | 0.539 | -0.129 | 2.02 | 2.72 | 3.48 | 3.92 | 3.51 |
| TAGCATAGGTCATTCAGGGGCCAGTATAGAAAGC | 6.82 | 5.38 | 1.82 | 4.56 | 1.73 | 5.15 | 3.49 | 4.27 | 1.5 | 3.18 |
| CCGACTGGGGCATAAGGTTACCCTAAGCCAGCCC | 0.368 | 0.99 | -0.135 | 0.439 | -1.18 | 1.6 | 1.95 | 3.02 | 0.838 | 2.09 |
| CGTCCAAGGTCAGCGAGGTCAGTGAATGCCGAGT | 6.31 | 5.26 | 1.83 | 4.28 | 0.00119 | 5 | 3.79 | 4.78 | 0.896 | 3.3 |
| CCTACTGGGTCAAAAAGGTCATTGATGCCGATAA | 5.59 | 5.57 | 4.15 | 5.29 | 1.01 | 5.73 | 7 | 6.52 | 4.03 | 5.73 |
| TCTAGTTGGTCAAAGGTCACACAGTCGAAATGCG | 6.26 | 5.83 | 4 | 5.36 | 1.46 | 6.64 | 11.6 | 9.15 | 10 | 11.1 |
| CCAGACAGGTGAAAGGTAACACAGTCTGGTACGC | 0.883 | 0.799 | -0.29 | 0.919 | -0.313 | 3.54 | 5.85 | 6.13 | 4.72 | 6.42 |
| TCTACTAGGTCAGTTGGTCAGCTAACGAGCTGCC | 1.67 | 1.12 | -0.0574 | 0.857 | 1.06 | 2.61 | 4.64 | 4.2 | 3.87 | 4.08 |
| CTCGAAAGGTCGATTGAGGTGAGTATACGGATAA | 4.35 | 3.38 | -0.0633 | 2.93 | 0.38 | 4.12 | 1.66 | 2.47 | 0.642 | 1.43 |
| CGCACTAGGTCAAGGACAGTGAATCTCCGCACGC | 3.09 | 2.28 | 0.266 | 1.46 | 0.1 | 4.26 | 6.58 | 5.97 | 3.25 | 5.37 |
| ATCTCTAGGTAAAGGTTCAGTGAATCCCGAGGAT | 0.405 | 0.578 | 0.436 | 0.491 | 0.67 | 2.93 | 4.99 | 5.83 | 3.95 | 5.85 |
| ATCGAAAGGACGTGAGGTGAGTATACAGAAAGGC | -0.29 | -0.461 | -0.29 | -0.468 | -0.162 | -0.116 | 0.724 | -0.318 | 0.185 | -0.252 |
| GGAACGAGGGCAAGTTGCTAGCAGAGTTTGATGG | 0.687 | 0.359 | -0.44 | 0.0629 | -0.392 | 1.48 | 0.841 | 1.04 | -0.453 | 0.0808 |
| ATCGCTAGGTAAAGATAGTTCAGTGAATGCAAAT | -0.496 | 3.12 | -0.0972 | 0.21 | -0.672 | -0.0926 | 0.0549 | -0.523 | -0.376 | -0.332 |
| CCTTACGGGTCACGAGGATATAGCACGACGAGCG | 6.44 | 4.11 | 0.0313 | 3.62 | -0.175 | 5.81 | 6.65 | 6.23 | 2.94 | 4.99 |
| GGACCGAGGGCAAAGTTGATAGCATCTGTCGACG | 1.12 | 0.801 | -0.42 | 0.811 | -0.953 | 2.74 | 3.41 | 4.82 | 2.42 | 4.42 |
| AATACAGGATCATCGTAGGCCAGAGTACGCACAG | -0.0228 | 0.0727 | 0.0212 | 0.0447 | 0.414 | -0.0183 | 0.976 | 0.159 | 0.238 | 0.209 |
| CTCGAAAGGTCGTGCTCAGGTGAGTGTACCAAAC | 5.56 | 4.02 | 0.294 | 3.22 | 0.22 | 4.73 | 2.35 | 4.01 | 1.05 | 2.56 |
| CGAACGAGGGAATGAGTTGATAGCAAATGCCGAT | -0.82 | -0.749 | -0.474 | -1.01 | -0.729 | -1.17 | 0.578 | -0.457 | -0.284 | -0.51 |
| ATACCAAGGTGATCGCGAGGTCGTTGATACTAAC | 1.6 | 0.914 | 0.243 | 1.06 | -0.19 | 1.62 | 0.486 | 0.381 | -0.106 | 0.108 |
| TCTTGTAGATCATTAGAGGTTAAGAAAGTGCGCT | 1.06 | 4.79 | 1.68 | 2.27 | 0.3 | 1.77 | -0.111 | 1.81 | 2.85 | 2.33 |
| GATGCTAGGTCAGGTTGGTCAGCTAACGGGTACG | 1.5 | 1.03 | -0.12 | 0.742 | 0.041 | 1.66 | 0.776 | 0.805 | -0.511 | 0.0836 |
